Test results taken from the supplement of paper PMC10849652.
About 8,800 targets were measured; listed, in parts, are those with a hit and a random draw of the rest. About 0.5% of all pairs of compound and target were hits.

Key:
Assay in all cases: log2 fold change, soluble protein after heating vs DMSO (PISA); higher = thermal stabilisation; K562 lysate, 10 uM; active = over 0.2 and 3.5 SD of the protein, either way, in both replicates (recomputed)
[1] = compound: C=CC(=O)N1CCC[C@@H](n2nc(-c3ccc(Oc4ccccc4)cc3)c3c(N)ncnc32)C1 [ibrutinib]
Method in brief: (§1)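 Following dounce homogenisation of K562 pellets in PBS pH 7.4 with 1 mM MgCl2, crude extract at 1 mg/mL protein was incubated for 30 min with 10 μM compound. Aliquots were then heated for 3 min over 48°C-58°C and pooled, NP-40 was added to 0.5% at 4°C, and soluble protein was recovered as the supernatant at 21,000xg for 90 min. Channel-sum-equalised TMTpro 16plex LC-MS/MS quantified this protein. Each value, from duplicates, is a log-two fold change in thermal stability relative to solvent controls.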

[2] = compound: CC(=O)c1cnc2ccc(-c3cc(Cl)c(O)c(Cl)c3)nc2c1N[C@H]1CC[C@H](CN(C)C)CC1
Method in brief: as §1

[3] = compound: CC(C)(C)Cn1c(N)nc2ccc(-c3[nH]c(C(C)(C)C)nc3-c3ccc(F)cc3)nc21 [ralimetinib]
Method in brief: as §1

[4] = compound: CC(C)(O)CC(=O)NCCn1ccc2ncnc(Nc3ccc(Oc4cccc(C(F)(F)F)c4)c(Cl)c3)c21
Method in brief: as §1

[5] = compound: CC(C)C1=C2N=C(C=C(N2N=C1)NCC3=CC=CC=C3)NCCCCCCN
Method in brief: as §1

[6] = compound: CC1=C(C(CC(=O)N1)C2=CC=C(C=C2)C(F)(F)F)C(=O)NC3=C(C=C4C(=C3)C=NN4)F
Method in brief: as §1

[7] = compound: CC1=C(C2=C(C=C1)C(=O)C3=CC=CC=C3N2CCCN)C
Method in brief: as §1

[8] = compound: CC1=C(C=C(C=C1)NC(=O)C2=CC(=CC=C2)C(C)(C)C#N)NC3=CC4=C(C=C3)N=CN(C4=O)C
Method in brief: as §1

[9] = compound: CC1=C(C=C(C=C1)NC(=O)C2=CC(=CC=C2)N(C)C)NC(=O)C3=CC=C(C=C3)O
Method in brief: as §1

[10] = compound: CC1=CC=C(C=C1)SC2=C3C=C(SC3=CN=C2)C(=O)N
Method in brief: as §1

[11] = compound: CCCS(=O)(=O)Nc1ccc(F)c(C(=O)c2c[nH]c3ncc(-c4ccc(Cl)cc4)cc23)c1F [vemurafenib]
Method in brief: as §1

[12] = compound: CCCS(=O)(=O)Nc1ccc(F)c(C(=O)c2c[nH]c3ncc(Cl)cc23)c1F
Method in brief: as §1

[13] = compound: CCN(CCCOc1ccc2c(Nc3cc(CC(=O)Nc4cccc(F)c4)[nH]n3)ncnc2c1)CCOP(=O)(O)O [barasertib]
Method in brief: as §1

[14] = compound: CC[C@@H]1C(=O)N(C)c2cnc(Nc3ccc(C(=O)NC4CCN(C)CC4)cc3OC)nc2N1C1CCCC1
Method in brief: as §1

[15] = compound: CC[C@@H]1C(=O)N(C)c2cnc(Nc3ccc(C(=O)N[C@H]4CC[C@H](N5CCN(CC6CC6)CC5)CC4)cc3OC)nc2N1C(C)C [volasertib]
Method in brief: as §1

[16] = compound: CCn1c(C(=O)N(C2CC2)C2CC2)cc2c3c(ncn3C)c(Nc3cc(C)n(C)n3)nc21
Method in brief: as §1

[17] = compound: CCn1cc(-c2ccnc3[nH]c(-c4cccc(CN(C)C)c4)cc23)c(-c2ccc(NC(=O)N(C)C)cc2)n1
Method in brief: as §1

[18] = compound: CN1CCC(CNc2ccc3ncc(-c4cccc(OC(F)(F)F)c4)n3n2)CC1
Method in brief: as §1

[19] = compound: CN1CCN(CCOc2cc(OC3CCOCC3)c3c(Nc4c(Cl)ccc5c4OCO5)ncnc3c2)CC1 [saracatinib]
Method in brief: as §1

[20] = compound: CN1CCN(c2nc(C3=C(c4c[nH]c5ccccc45)C(=O)NC3=O)c3ccccc3n2)CC1 [sotrastaurin]
Method in brief: as §1

Measured: log2 fold change

TSFM (UniProt P43897)
Chain of UniProt P43897 (P43897 whole entry, looked up): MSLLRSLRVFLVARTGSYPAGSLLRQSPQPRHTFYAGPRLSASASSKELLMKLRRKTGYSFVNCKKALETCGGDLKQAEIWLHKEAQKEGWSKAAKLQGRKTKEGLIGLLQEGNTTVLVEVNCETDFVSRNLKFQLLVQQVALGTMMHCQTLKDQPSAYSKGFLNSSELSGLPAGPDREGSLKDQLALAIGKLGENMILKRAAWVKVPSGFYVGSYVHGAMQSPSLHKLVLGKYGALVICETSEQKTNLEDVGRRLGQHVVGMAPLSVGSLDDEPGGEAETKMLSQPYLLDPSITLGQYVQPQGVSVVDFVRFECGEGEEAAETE
inactive: [1] 0.004 | [2] -0.05 | [3] 0.03 | [4] 0.026 | [5] 0.015 | [6] -0.024 | [7] -0.003 | [8] 0.116 | [9] 0.017 | [10] -0.063 | [11] -0.007 | [12] 0.005 | [13] 0.031 | [14] -0.041 | [15] -0.089 | [16] 0.006 | [17] 0.081 | [18] -0.05 | [19] -0.014 | [20] -0.012

THEMIS2 (UniProt Q5TEJ8)
Chain of UniProt Q5TEJ8 (Q5TEJ8 whole entry, looked up): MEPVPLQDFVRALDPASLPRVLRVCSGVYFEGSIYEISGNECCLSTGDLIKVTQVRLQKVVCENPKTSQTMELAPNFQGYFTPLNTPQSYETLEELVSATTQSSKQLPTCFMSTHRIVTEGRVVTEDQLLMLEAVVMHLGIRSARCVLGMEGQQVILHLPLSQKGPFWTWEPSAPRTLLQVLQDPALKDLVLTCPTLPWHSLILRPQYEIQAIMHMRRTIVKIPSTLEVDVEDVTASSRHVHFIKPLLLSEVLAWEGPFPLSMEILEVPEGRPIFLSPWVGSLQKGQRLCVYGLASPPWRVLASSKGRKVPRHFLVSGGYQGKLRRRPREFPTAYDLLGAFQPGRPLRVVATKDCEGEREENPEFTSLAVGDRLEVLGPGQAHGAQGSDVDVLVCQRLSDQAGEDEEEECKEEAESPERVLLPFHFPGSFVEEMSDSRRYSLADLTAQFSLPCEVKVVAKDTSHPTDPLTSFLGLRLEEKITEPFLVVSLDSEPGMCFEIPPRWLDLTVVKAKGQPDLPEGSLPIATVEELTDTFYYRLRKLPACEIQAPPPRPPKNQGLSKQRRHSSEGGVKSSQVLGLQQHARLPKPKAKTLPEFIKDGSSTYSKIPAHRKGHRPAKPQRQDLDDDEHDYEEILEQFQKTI
inactive: [1] 0.029 | [2] -0.038 | [3] 0.059 | [4] -0.037 | [5] -0.009 | [6] 0.029 | [7] -0.051 | [8] -0.023 | [9] -0.042 | [10] 0.126 | [11] -0.004 | [12] 0.11 | [13] -0.052 | [14] 0.016 | [15] 0.132 | [16] 0.015 | [17] -0.019 | [18] 0.004 | [19] 0.01 | [20] -0.016

TRNAU1AP (UniProt Q9NX07)
Chain of UniProt Q9NX07 (Q9NX07 whole entry, looked up): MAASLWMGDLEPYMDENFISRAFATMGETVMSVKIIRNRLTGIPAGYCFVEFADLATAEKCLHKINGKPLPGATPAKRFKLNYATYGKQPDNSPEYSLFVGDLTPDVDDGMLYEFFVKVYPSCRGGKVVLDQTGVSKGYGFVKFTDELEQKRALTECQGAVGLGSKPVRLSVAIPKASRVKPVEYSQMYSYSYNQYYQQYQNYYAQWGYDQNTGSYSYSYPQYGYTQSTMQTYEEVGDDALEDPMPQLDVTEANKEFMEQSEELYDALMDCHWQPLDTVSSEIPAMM
active: [11] -0.335
inactive: [1] -0.013 | [2] -0.212 | [3] 0.07 | [4] -0.045 | [5] 0.039 | [6] -0.008 | [7] 0.02 | [8] -0.035 | [9] 0.034 | [10] 0.021 | [12] 0.007 | [13] 0.059 | [14] 0.062 | [15] -0.041 | [16] 0.04 | [17] -0.264 | [18] 0.031 | [19] 0.027 | [20] -0.027

TLK2 isoform 2 (UniProt Q86UE8)
Chain of UniProt Q86UE8 (Q86UE8 whole entry, looked up): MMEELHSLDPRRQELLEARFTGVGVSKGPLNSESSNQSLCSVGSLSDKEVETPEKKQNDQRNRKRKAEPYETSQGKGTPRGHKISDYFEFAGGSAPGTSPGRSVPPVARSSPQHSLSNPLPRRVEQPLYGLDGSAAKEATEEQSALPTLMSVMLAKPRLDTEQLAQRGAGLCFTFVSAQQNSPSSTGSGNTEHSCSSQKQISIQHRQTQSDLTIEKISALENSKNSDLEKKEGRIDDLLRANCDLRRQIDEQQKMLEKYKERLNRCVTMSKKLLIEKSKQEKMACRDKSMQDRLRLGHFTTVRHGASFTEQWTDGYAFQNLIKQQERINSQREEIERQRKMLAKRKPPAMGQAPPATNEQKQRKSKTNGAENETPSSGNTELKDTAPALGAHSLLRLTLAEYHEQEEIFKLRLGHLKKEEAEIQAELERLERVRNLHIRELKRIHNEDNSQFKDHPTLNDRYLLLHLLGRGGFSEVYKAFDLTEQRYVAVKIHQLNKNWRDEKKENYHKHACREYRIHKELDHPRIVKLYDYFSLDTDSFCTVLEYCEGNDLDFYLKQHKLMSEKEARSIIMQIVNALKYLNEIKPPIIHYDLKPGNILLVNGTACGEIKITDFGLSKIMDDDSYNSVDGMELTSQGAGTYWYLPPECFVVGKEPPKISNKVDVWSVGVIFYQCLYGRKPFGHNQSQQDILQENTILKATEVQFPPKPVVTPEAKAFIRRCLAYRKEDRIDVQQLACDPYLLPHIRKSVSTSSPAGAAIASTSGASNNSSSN
inactive: [1] -0.021 | [2] 0.104 | [3] 0.035 | [4] -0.018 | [5] 0.007 | [6] -0.009 | [7] 0.051 | [8] 0 | [9] 0.025 | [10] -0.055 | [11] -0.015 | [12] -0.011 | [13] 0.017 | [14] -0.068 | [15] -0.03 | [16] -0.009 | [17] -0.171 | [18] 0.085 | [19] 0.021
active: [20] 0.26

UBR4 (UniProt Q5T4S7)
inactive: [1] -0.019 | [2] -0.008 | [3] 0.02 | [4] -0.011 | [5] -0.02 | [6] 0.003 | [7] 0.011 | [8] 0.009 | [9] 0.014 | [10] 0.01 | [11] -0.003 | [12] 0.016 | [13] 0.02 | [14] -0.037 | [15] -0.03 | [16] 0.019 | [17] -0.034 | [18] -0.031 | [19] 0.01 | [20] 0.007

UBR5 (UniProt O95071)
inactive: [1] -0.001 | [2] -0.005 | [3] 0.01 | [4] -0.028 | [5] -0.005 | [6] 0.004 | [7] -0.011 | [8] 0.013 | [9] 0.016 | [10] 0.018 | [11] 0.004 | [12] 0.035 | [13] 0.045 | [14] 0.006 | [15] -0.031 | [16] 0.01 | [17] -0.029 | [18] 0.003 | [19] 0.019 | [20] -0.005

TROAP (UniProt Q12815)
Chain of UniProt Q12815 (Q12815 whole entry, looked up): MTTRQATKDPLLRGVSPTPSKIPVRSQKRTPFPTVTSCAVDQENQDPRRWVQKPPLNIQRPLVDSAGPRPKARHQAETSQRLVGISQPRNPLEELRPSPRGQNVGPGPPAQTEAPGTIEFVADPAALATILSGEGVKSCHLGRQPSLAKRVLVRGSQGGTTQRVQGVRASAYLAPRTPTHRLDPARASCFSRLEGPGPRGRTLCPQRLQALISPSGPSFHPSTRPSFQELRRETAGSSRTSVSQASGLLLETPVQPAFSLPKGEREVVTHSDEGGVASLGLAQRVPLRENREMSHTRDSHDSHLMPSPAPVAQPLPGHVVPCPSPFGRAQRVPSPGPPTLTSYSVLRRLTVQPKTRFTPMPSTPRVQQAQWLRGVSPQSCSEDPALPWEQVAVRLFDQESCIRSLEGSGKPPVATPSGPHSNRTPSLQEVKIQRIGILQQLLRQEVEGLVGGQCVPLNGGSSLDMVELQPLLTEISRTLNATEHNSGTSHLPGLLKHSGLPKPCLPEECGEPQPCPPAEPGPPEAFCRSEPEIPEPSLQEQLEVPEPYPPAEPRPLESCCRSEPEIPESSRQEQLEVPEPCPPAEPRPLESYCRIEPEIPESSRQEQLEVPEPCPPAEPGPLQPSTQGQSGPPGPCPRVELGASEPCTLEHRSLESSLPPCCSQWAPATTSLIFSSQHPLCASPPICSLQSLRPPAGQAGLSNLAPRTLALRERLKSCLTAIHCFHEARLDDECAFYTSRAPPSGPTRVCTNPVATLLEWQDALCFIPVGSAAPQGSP
inactive: [1] 0.191 | [2] -0.096 | [3] 0.042 | [4] -0.02 | [5] 0.037 | [6] 0.011 | [7] 0.02 | [8] -0.006 | [9] 0.08 | [10] -0.25 | [11] 0.113 | [12] 0.146 | [13] 0.053 | [14] 0.063 | [15] 0.31 | [16] 0.043 | [17] -0.03 | [18] 0.042 | [19] 0.014 | [20] 0.002

TMPO (UniProt P42166)
Chain of UniProt P42166 (P42166 whole entry, looked up): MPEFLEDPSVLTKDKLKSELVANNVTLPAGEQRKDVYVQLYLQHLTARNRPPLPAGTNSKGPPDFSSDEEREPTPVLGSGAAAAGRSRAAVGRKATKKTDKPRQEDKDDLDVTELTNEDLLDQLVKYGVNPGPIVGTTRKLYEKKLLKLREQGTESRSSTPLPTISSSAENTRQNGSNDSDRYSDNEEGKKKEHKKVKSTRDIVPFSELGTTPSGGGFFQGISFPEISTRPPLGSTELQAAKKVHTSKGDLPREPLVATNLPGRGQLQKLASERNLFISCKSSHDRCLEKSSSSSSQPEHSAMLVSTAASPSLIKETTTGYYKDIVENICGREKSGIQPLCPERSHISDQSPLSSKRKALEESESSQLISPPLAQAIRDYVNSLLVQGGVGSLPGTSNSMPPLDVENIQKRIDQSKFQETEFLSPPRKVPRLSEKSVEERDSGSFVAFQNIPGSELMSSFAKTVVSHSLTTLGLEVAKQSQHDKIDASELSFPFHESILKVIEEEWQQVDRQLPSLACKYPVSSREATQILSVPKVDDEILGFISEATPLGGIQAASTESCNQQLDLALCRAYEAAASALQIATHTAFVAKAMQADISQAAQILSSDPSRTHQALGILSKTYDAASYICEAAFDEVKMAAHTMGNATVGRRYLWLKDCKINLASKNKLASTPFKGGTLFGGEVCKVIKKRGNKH
inactive: [1] -0.025 | [2] -0.018 | [3] -0.087 | [4] -0.004 | [5] 0.018 | [6] 0.011 | [7] 0 | [8] 0.024 | [9] 0.047 | [10] -0.026 | [11] 0.027 | [12] -0.004 | [13] 0.04 | [14] -0.041 | [15] -0.025 | [16] 0.033 | [17] 0.026 | [18] 0.003 | [19] -0.017 | [20] -0.161
